These results are taken from PubChem BioAssay AID651871 (Sanford-Burnham Center for Chemical Genomics, 2012).

The assay deals with HL-1. The assay can be described thus: protection of cardiomyocytes from stress damage, SAR follow-up, cell-based, panel, H9c2 and HL-1, ATP luminescence, set 2 (AID 651871).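 Note: cells exposed to stressor for 2 h before ATP readout; reference of the scale not given here.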 Particulars: H9c2/HL-1 cardiomyocytes, 2-deoxyglucose stress, with 2-deoxyglucose, run 15, at 79 µM (top of the series).
Consider `CCOC(=O)c1cccc(NC(=O)CNC(=O)c2cc(-c3cc(OC)c(OC)c(OC)c3)nc3ccccc23)c1`, for which the activity (protection/inhibition) turned out to be 87.5%.
Take `COc1ccc2nc(-c3cc(OC)c(OC)c(OC)c3)cc(C(=O)NCC(=O)Nc3ccc(C(C)=O)cc3)c2c1`: the activity (protection/inhibition) amounted to 56%.
Take `COc1ccc2c(c1OC)C(=O)N1c3ccccc3C(=O)N(Cc3cccc(Cl)c3Cl)C21` (stereo not drawn): the activity (protection/inhibition) is -12.5%.
